Compound activity from PubChem.
Only some compounds are listed: those with a hit (about 8% of all), similar ones and a draw of the others.
KB-3-1 tox = kills parental KB-3-1 adenocarcinoma cells | KB-3-1 viability, CellTiter-Glo ATP luminescence, 72 h | Potency, µM (highest dose often 46.1 µM), usual class: cytotoxic | 400,000 compounds, 1.4% hits | AID 1347075; further: on the % scale 0 is the no-effect control and ±100 the full control effect; nearly all actives have a fitted effect of over 60% in size
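Screening of KB-3-1 cells (DMEM, 10% FBS, phenol-red free) ran from lowest to highest compound concentration; after 72 h at 37 °C viability was read luminescently and curves fitted.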
HT1080-NT tox = kills 2HG-producing HT-1080-NT fibrosarcoma cells | HT-1080-NT fibrosarcoma viability, CellTiter-Glo ATP luminescence, 48 h | Potency, µM (titrated, usually from 46.1 µM), for inactives: top-dose activity, negative = less viability, hits mostly cytotoxic | 360,000 compounds, 1.6% hits;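 further: NT is the 2HG producing partner of a matched IDH1 knockdown line; 0% = DMSO-treated cells and -100% = media-only wells without cells; nearly all actives have a fitted effect of over 55% in size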
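Compounds were tested in concentration-response format on HT-1080-NT cells for 48 hours at 37 degrees C. Cell viability came from CellTiter-Glo luminescence; curves were classified by r2, response magnitude and activity.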
KB-V1 MDR tox = KB-V1 MDR subline cytotoxicity | AID 1347076 | Potency, µM (top dose mostly 46.1 µM), actives largely listed as cytotoxic | KB-V1 MDR cells viability, CellTiter-Glo, 72 h | 400,000 compounds, 3.4% hits; further: on the % scale 0 is the no-effect control and ±100 the full control effect; nearly all actives have a fitted effect of over 60% in size
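Potencies derive from concentration-effect curves fitted to normalized luminescence (CellTiter-Glo) of KB-V1 cells treated for 72 h at 37 degrees C in phenol-red-free DMEM containing 10% FBS.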
HT1080 IDH1KD tx = toxicity to HT-1080 IDH1 knockdown cells (counter line); HT-1080 IDH1 knockdown viability, ATP luminescence, 48 h; Potency, µM (titrated, usually from 46.1 µM), without a hit: at the top dose activity, negative = toxicity, actives largely listed as cytotoxic; 360,000 compounds, 2% hits;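 further: 0% = DMSO wells and -100% = cell-free medium wells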
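HT-1080-IDH1KD cells (IDH1 knocked down), 750/well in RPMI with 5% FBS, treated with compound 48 h at 37 degrees C. Viability by CellTiter-Glo luminescence, normalised to DMSO and no-cell wells; concentration-response curves classed.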
MCF10A rerep = inducers of DNA re-replication in MCF 10A breast cells. MCF 10A DNA re-replication, Hoechst nuclear intensity, 48 h. Potency, µM (top dose mostly 46.1 µM), for the others: at the top dose activity, positive = re-replication, usual class: activators. 350,000 compounds, 2.9% hits. AID 624296; further: % of control where 0% means no effect; nearly all actives have a fitted effect of over 50% in size
SW480 rereplic = inducers of DNA re-replication in SW480 colon cancer cells | Potency, µM (series often up to 46.1 µM), for the others: at the top dose re-replication activation, hits mostly activators | 340,000 compounds, 1.8% hits | SW480 DNA re-replication, Hoechst DNA content imaging, 48 h; further: % of control where 0% means no effect; nearly all actives have a fitted effect of over 55% in size
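Per well, 250 cells were exposed to pinned compound for 48 hr. Nuclear DNA was visualised with Hoechst (40 min, 37 C) and total object intensity recorded by fluorescence scanning.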
* = called active by the depositor. The call rests on the fitted dose curve; in most records, active means well fitted curve in the direction sought with a large enough effect; inconclusive means small, poorly fitted or top-dose-only effect, or another doubt; inactive means no such curve, though single readings can be large; an effect the other way counts as inactive or inconclusive. Potency means the concentration at half of the fitted maximal effect.

How did CCN(C[C@H]1N[C@@](Cc2ccccc2)(C(=O)OC)[C@H]2C(=O)N(Cc3ccccc3)C(=O)[C@@H]12)C(=O)Nc1ccc(Cl)cc1 do in these assays?
KB-3-1 tox: inconclusive; HT1080-NT tox: inconclusive; KB-V1 MDR tox: inconclusive; HT1080 IDH1KD tx: inconclusive; MCF10A rerep: inconclusive; SW480 rereplic: 18µM*

Results for COc1ccc(-c2cc3nc(-c4ccc(C)cc4)cc(C(F)(F)F)n3n2)cc1 ?
KB-3-1 tox: inactive; KB-V1 MDR tox: inconclusive

How did COc1ccccc1OCc1ccc(C(=O)Nc2cc(OC)c(OC)c(OC)c2)o1 do in these assays?
KB-3-1 tox: inactive; HT1080-NT tox: -2%; KB-V1 MDR tox: inactive; HT1080 IDH1KD tx: -16%; MCF10A rerep: inconclusive; SW480 rereplic: inconclusive

Results for CCOc1cc(CNCCc2ccc(S(N)(=O)=O)cc2)cc(Cl)c1OCc1ccccc1 ?
KB-3-1 tox: inactive; HT1080-NT tox: 14µM*; KB-V1 MDR tox: inconclusive; HT1080 IDH1KD tx: 18µM*; MCF10A rerep: 1%; SW480 rereplic: inconclusive

What do the screens show for `CC(C)CCn1c(=O)c2ccccc2n2c(CCl)nnc12`?
KB-3-1 tox: inconclusive; HT1080-NT tox: 18µM*; KB-V1 MDR tox: inactive; HT1080 IDH1KD tx: inconclusive; MCF10A rerep: inconclusive; SW480 rereplic: inconclusive

Results for CC1CC1C(=O)Nc1ccc(S(=O)(=O)N2CCCCC2)cc1 (stereo not given) ?
KB-3-1 tox: inactive; HT1080-NT tox: -4%; KB-V1 MDR tox: 10µM*; HT1080 IDH1KD tx: -2%; MCF10A rerep: 15%; SW480 rereplic: -12%

How did COc1cccc(NC(=O)CSC2=Nc3ccccc3C3=NC(CC(=O)NCc4ccc5c(c4)OCO5)C(=O)N23)c1 (stereo not given) do in these assays?
KB-3-1 tox: inactive; KB-V1 MDR tox: inactive

Results for N#CCC(=O)Nc1ccc(C(=O)OCc2ccccc2Oc2ccccc2)cc1 ?
KB-3-1 tox: inactive; HT1080-NT tox: -6%; KB-V1 MDR tox: inconclusive; HT1080 IDH1KD tx: inconclusive; MCF10A rerep: 21µM*; SW480 rereplic: inconclusive

How did CCOC(=O)C1CCCN(C(=O)c2cc3cc(Br)ccc3oc2=O)C1 (stereo not given) do in these assays?
KB-3-1 tox: inactive; HT1080-NT tox: -11%; KB-V1 MDR tox: inactive; HT1080 IDH1KD tx: 4%; MCF10A rerep: 5%; SW480 rereplic: 6.3µM*

Results for Cc1ccc(C)c(NC(=O)C2CCCN(S(=O)(=O)c3c(C)nn(C)c3C)C2)c1 (stereo not given) ?
KB-3-1 tox: inactive; HT1080-NT tox: -23%; KB-V1 MDR tox: inactive; HT1080 IDH1KD tx: -6%; MCF10A rerep: 54%; SW480 rereplic: -17%

What do the screens show for `COc1ccc(/C=C/C(=O)N2CCNC(=O)C2)c(OC)c1`?
KB-3-1 tox: inactive; HT1080-NT tox: 1%; KB-V1 MDR tox: inactive; HT1080 IDH1KD tx: 4%; MCF10A rerep: 1µM*; SW480 rereplic: 8%

Results for CCCCCCCCCCCCCCC[C@@H](O)[C@@H](N)CO ?
KB-3-1 tox: inactive; HT1080-NT tox: 18µM*; KB-V1 MDR tox: inconclusive; HT1080 IDH1KD tx: 21%; MCF10A rerep: -22%; SW480 rereplic: -75%

Results for CCc1ccc(NC(=O)C2CCCN2c2nn3c(=O)cc(C)nc3s2)cc1 (stereo not given) ?
KB-3-1 tox: inactive; HT1080-NT tox: 1%; KB-V1 MDR tox: inactive; HT1080 IDH1KD tx: -8%; MCF10A rerep: 4%; SW480 rereplic: 2%

How did CC1CCN(CC(=O)N2CCCc3c2c(=O)oc2ccc(OCc4ccccc4)cc32)CC1 do in these assays?
KB-3-1 tox: inconclusive; HT1080-NT tox: inconclusive; KB-V1 MDR tox: inconclusive; HT1080 IDH1KD tx: inconclusive; MCF10A rerep: 11µM*; SW480 rereplic: inconclusive

Results for Cc1ccc(Cl)c(NC(=O)COC(=O)c2cc[n+]([O-])cc2)c1Cl ?
KB-3-1 tox: inactive; HT1080-NT tox: -2%; KB-V1 MDR tox: inactive; HT1080 IDH1KD tx: -4%; MCF10A rerep: -1%; SW480 rereplic: -6%
